The first test deals with ELF1 (Homo sapiens, UniProt P32519 1-619). In words: DAPPL (digital affinity profiling via proximity ligation, sequencing); 10 mM Tris-HCl pH 7.5, 50 mM NaCl, 1 mM DTT, 4% glycerol, room temperature, 30 min; GST-TFs on glutathione beads, 16-mer random dsDNA library, 0.1% formaldehyde crosslink after washing; high values mean tight binding. To be noted: protein: recombinant; tags: N-terminal GST; dsDNA, one strand shown. The procedure, abridged: (§1)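 Pools were built from human transcription factors expressed in yeast as GST fusions, captured on glutathione beads and DNA-barcoded, along with a tag-only sample. Incubation with 200 nmole of a 16-mer random double-stranded DNA library lasted 30 min at room temperature in Tris/NaCl/DTT/glycerol buffer, and was followed by washing, 0.1% formaldehyde crosslinking, proximity ligation, PCR amplification and Illumina NextSeq500 sequencing. Binding signal is the quotient of each hexamer's read frequency for a factor and its frequency for the tag-only sample.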
ELF1, sequence (P32519 whole entry, the tested form may be a part): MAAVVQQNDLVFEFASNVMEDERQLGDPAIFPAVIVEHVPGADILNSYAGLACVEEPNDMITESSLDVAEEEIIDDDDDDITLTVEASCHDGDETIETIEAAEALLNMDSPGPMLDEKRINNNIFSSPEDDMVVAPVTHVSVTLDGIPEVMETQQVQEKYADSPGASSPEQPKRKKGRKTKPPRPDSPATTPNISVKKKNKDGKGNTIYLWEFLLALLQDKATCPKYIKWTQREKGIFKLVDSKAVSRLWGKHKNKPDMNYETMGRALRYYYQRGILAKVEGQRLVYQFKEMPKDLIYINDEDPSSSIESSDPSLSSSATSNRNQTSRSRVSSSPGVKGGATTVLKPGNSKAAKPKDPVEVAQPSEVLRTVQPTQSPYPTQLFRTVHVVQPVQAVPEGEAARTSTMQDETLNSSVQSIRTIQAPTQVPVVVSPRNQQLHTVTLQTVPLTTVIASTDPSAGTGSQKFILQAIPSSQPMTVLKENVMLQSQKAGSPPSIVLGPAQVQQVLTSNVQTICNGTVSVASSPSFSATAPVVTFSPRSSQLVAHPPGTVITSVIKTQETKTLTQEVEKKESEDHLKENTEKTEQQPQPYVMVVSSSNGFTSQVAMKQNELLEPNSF
In the case of CTTCAC, the binding signal is 1.45 fold enrichment (6-mer frequency, TF over GST control).
On to CTACCT, for which the binding signal is 1.35 fold enrichment (6-mer frequency, TF over GST control).
Still for that read-out and setting: under ATGAAC stands 1.27 fold enrichment (6-mer frequency, TF over GST control); under GATGAT, 1.32 fold enrichment (6-mer frequency, TF over GST control).
Regarding ATAGTA, the binding signal was 1.19 fold enrichment (6-mer frequency, TF over GST control).
Same read-out and setting: in the case of TCATCT it was 1.3 fold enrichment (6-mer frequency, TF over GST control).
The same measure, in the same setting: in the case of ATACAG it was 1.13 fold enrichment (6-mer frequency, TF over GST control); in that of AAAATA, 1.19 fold enrichment (6-mer frequency, TF over GST control).
On the same count and under the same terms, under AACTAA stands 1.42 fold enrichment (6-mer frequency, TF over GST control).
With GCGCTT, the binding signal was 1.31 fold enrichment (6-mer frequency, TF over GST control).
On the same count and under the same terms, in the case of GCCTTA it was 1.17 fold enrichment (6-mer frequency, TF over GST control); in that of AAATGA, 1.26 fold enrichment (6-mer frequency, TF over GST control); in that of TACGCT, 1.34 fold enrichment (6-mer frequency, TF over GST control).
On the same count and under the same terms, in the case of TCCGCT it was 2.11 fold enrichment (6-mer frequency, TF over GST control).
On the same count and under the same terms, in the case of CCTCCA it was 1.37 fold enrichment (6-mer frequency, TF over GST control); in that of TCCTAG, 1.31 fold enrichment (6-mer frequency, TF over GST control); in that of TCTTTA, 1.31 fold enrichment (6-mer frequency, TF over GST control).
For ATGTTT, the binding signal was 1.41 fold enrichment (6-mer frequency, TF over GST control).
Take GAACTA: the binding signal is 1.3 fold enrichment (6-mer frequency, TF over GST control).
Consider CTCAAC, for which the binding signal was 1.26 fold enrichment (6-mer frequency, TF over GST control).

The next test has as its target T1, EHF (Homo sapiens, UniProt Q9NZC4 1-300).
T1 sequence: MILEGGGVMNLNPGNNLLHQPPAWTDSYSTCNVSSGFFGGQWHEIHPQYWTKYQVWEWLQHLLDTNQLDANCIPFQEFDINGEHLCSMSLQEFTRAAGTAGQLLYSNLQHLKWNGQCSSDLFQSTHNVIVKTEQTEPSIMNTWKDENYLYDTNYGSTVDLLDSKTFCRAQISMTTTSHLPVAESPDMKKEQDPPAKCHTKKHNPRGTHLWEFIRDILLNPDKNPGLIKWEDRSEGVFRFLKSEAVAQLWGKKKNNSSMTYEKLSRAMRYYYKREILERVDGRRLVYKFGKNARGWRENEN
The description is as above. The conditions noted are these: protein: recombinant; tags: N-terminal GST; dsDNA, one strand shown. The method in brief:
as §1
In the case of TGCTTT, the binding signal was 1.04 fold enrichment (6-mer frequency, TF over GST control).
As for CTAGAT, the binding signal is 1.17 fold enrichment (6-mer frequency, TF over GST control).
Same read-out and setting: in the case of CTCTAC it was 1.54 fold enrichment (6-mer frequency, TF over GST control).
Still for that read-out and setting: under CTTGCT stands 1.25 fold enrichment (6-mer frequency, TF over GST control); under TCGATT, 1.05 fold enrichment (6-mer frequency, TF over GST control).
Still for that read-out and setting: under GAAAAT stands 1.14 fold enrichment (6-mer frequency, TF over GST control); under TCCTTG, 1.32 fold enrichment (6-mer frequency, TF over GST control); under CCTAGC, 1.2 fold enrichment (6-mer frequency, TF over GST control).
For AGCTTC, the binding signal was 1.83 fold enrichment (6-mer frequency, TF over GST control).
Same read-out and setting: under CGTACT stands 1.18 fold enrichment (6-mer frequency, TF over GST control); under TCTGGC, 1.22 fold enrichment (6-mer frequency, TF over GST control).
In the case of TCAAAC, the binding signal was 1.15 fold enrichment (6-mer frequency, TF over GST control).
Same read-out and setting: in the case of TTTCGA it was 1.49 fold enrichment (6-mer frequency, TF over GST control); in that of GTATCT, 1.09 fold enrichment (6-mer frequency, TF over GST control).
Consider TTTCAT, for which the binding signal was 1.17 fold enrichment (6-mer frequency, TF over GST control).
The same measure, in the same setting: under TATGTA stands 1.23 fold enrichment (6-mer frequency, TF over GST control).
Same read-out and setting: in the case of CGCCCT it was 1.35 fold enrichment (6-mer frequency, TF over GST control); in that of TTTGAT, 1.25 fold enrichment (6-mer frequency, TF over GST control).
Still for that read-out and setting: in the case of TATGGC it was 1.1 fold enrichment (6-mer frequency, TF over GST control).
As to TATCAT, the binding signal was 1.21 fold enrichment (6-mer frequency, TF over GST control).
Consider CTTCAC, for which the binding signal was 1.41 fold enrichment (6-mer frequency, TF over GST control).
On the same count and under the same terms, under CTACCT stands 1.46 fold enrichment (6-mer frequency, TF over GST control); under ATGAAC, 1.32 fold enrichment (6-mer frequency, TF over GST control); under GATGAT, 1.44 fold enrichment (6-mer frequency, TF over GST control).
The same measure, in the same setting: in the case of ATAGTA it was 1.22 fold enrichment (6-mer frequency, TF over GST control); in that of TCATCT, 1.13 fold enrichment (6-mer frequency, TF over GST control).
On the same count and under the same terms, in the case of ATACAG it was 1.16 fold enrichment (6-mer frequency, TF over GST control); in that of AAAATA, 1.13 fold enrichment (6-mer frequency, TF over GST control).
On to AACTAA, for which the binding signal is 1.42 fold enrichment (6-mer frequency, TF over GST control).
The same measure, in the same setting: under GCGCTT stands 1.31 fold enrichment (6-mer frequency, TF over GST control); under GCCTTA, 1.11 fold enrichment (6-mer frequency, TF over GST control); under AAATGA, 1.23 fold enrichment (6-mer frequency, TF over GST control).
On the same count and under the same terms, under TACGCT stands 1.25 fold enrichment (6-mer frequency, TF over GST control); under TCCGCT, 2.33 fold enrichment (6-mer frequency, TF over GST control).
Turning to CCTCCA, the binding signal was 1.33 fold enrichment (6-mer frequency, TF over GST control).
For TCCTAG, the binding signal is 1.22 fold enrichment (6-mer frequency, TF over GST control).
For TCTTTA, the binding signal was 1.25 fold enrichment (6-mer frequency, TF over GST control).
On the same count and under the same terms, in the case of ATGTTT it was 1.41 fold enrichment (6-mer frequency, TF over GST control).
Same read-out and setting: in the case of GAACTA it was 1.37 fold enrichment (6-mer frequency, TF over GST control); in that of CTCAAC, 1.18 fold enrichment (6-mer frequency, TF over GST control).

The target of a further test is SPI1 (Homo sapiens, UniProt P17947 1-270). The test is described as above. The conditions noted are these: protein: recombinant; tags: N-terminal GST; dsDNA, one strand shown. The procedure, abridged:
as §1
Regarding TGCTTT, the binding signal was 1.14 fold enrichment (6-mer frequency, TF over GST control).
Still for that read-out and setting: in the case of CTAGAT it was 1.2 fold enrichment (6-mer frequency, TF over GST control); in that of CTCTAC, 1.45 fold enrichment (6-mer frequency, TF over GST control).
CTTGCT: the binding signal is 1.44 fold enrichment (6-mer frequency, TF over GST control).
Take TCGATT: the binding signal was 1.08 fold enrichment (6-mer frequency, TF over GST control).
Still for that read-out and setting: in the case of GAAAAT it was 1.14 fold enrichment (6-mer frequency, TF over GST control); in that of TCCTTG, 1.31 fold enrichment (6-mer frequency, TF over GST control); in that of CCTAGC, 1.04 fold enrichment (6-mer frequency, TF over GST control).
On to AGCTTC, for which the binding signal is 1.74 fold enrichment (6-mer frequency, TF over GST control).
As to CGTACT, the binding signal is 1.11 fold enrichment (6-mer frequency, TF over GST control).
Same read-out and setting: in the case of TCTGGC it was 1.25 fold enrichment (6-mer frequency, TF over GST control); in that of TCAAAC, 1.16 fold enrichment (6-mer frequency, TF over GST control).
Same read-out and setting: in the case of TTTCGA it was 1.35 fold enrichment (6-mer frequency, TF over GST control).
On the same count and under the same terms, in the case of GTATCT it was 1.1 fold enrichment (6-mer frequency, TF over GST control); in that of TTTCAT, 1.14 fold enrichment (6-mer frequency, TF over GST control).
Take TATGTA: the binding signal is 1.3 fold enrichment (6-mer frequency, TF over GST control).
For the sequence CGCCCT, the binding signal is 1.24 fold enrichment (6-mer frequency, TF over GST control).
Take TTTGAT: the binding signal is 1.22 fold enrichment (6-mer frequency, TF over GST control).
Still for that read-out and setting: under TATGGC stands 1.12 fold enrichment (6-mer frequency, TF over GST control).
For TATCAT, the binding signal was 1.13 fold enrichment (6-mer frequency, TF over GST control).
For CTTCAC, the binding signal is 1.37 fold enrichment (6-mer frequency, TF over GST control).
The same measure, in the same setting: in the case of CTACCT it was 1.45 fold enrichment (6-mer frequency, TF over GST control); in that of ATGAAC, 1.21 fold enrichment (6-mer frequency, TF over GST control); in that of GATGAT, 1.28 fold enrichment (6-mer frequency, TF over GST control).
For ATAGTA, the binding signal was 1.06 fold enrichment (6-mer frequency, TF over GST control).
Turning to TCATCT, the binding signal is 1.18 fold enrichment (6-mer frequency, TF over GST control).
On the same count and under the same terms, under ATACAG stands 1.12 fold enrichment (6-mer frequency, TF over GST control).
On the same count and under the same terms, under AAAATA stands 1.18 fold enrichment (6-mer frequency, TF over GST control); under AACTAA, 1.38 fold enrichment (6-mer frequency, TF over GST control); under GCGCTT, 1.2 fold enrichment (6-mer frequency, TF over GST control).
Consider GCCTTA, for which the binding signal is 1.13 fold enrichment (6-mer frequency, TF over GST control).
On the same count and under the same terms, in the case of AAATGA it was 1.45 fold enrichment (6-mer frequency, TF over GST control); in that of TACGCT, 1.31 fold enrichment (6-mer frequency, TF over GST control).
Same read-out and setting: in the case of TCCGCT it was 3.26 fold enrichment (6-mer frequency, TF over GST control); in that of CCTCCA, 1.28 fold enrichment (6-mer frequency, TF over GST control).
On the same count and under the same terms, under TCCTAG stands 1.12 fold enrichment (6-mer frequency, TF over GST control); under TCTTTA, 1.32 fold enrichment (6-mer frequency, TF over GST control); under ATGTTT, 1.33 fold enrichment (6-mer frequency, TF over GST control).
On to GAACTA, for which the binding signal is 1.41 fold enrichment (6-mer frequency, TF over GST control).
For CTCAAC, the binding signal was 1.18 fold enrichment (6-mer frequency, TF over GST control).

The values above are taken from article PMC7862700, “An all-to-all approach to the identification of sequence-specific readers for epigenetic DNA modifications on cytosine”.
